Measurements as given in ChEMBL document CHEMBL4513216, “Probing the Open Global Health Chemical Diversity Library for Multistage-Active Starting Points for Next-Generation Antimalarials” (ACS Infect Dis, 2020).
Among all 69,000 compounds or so, about 8,600 (12%) showed an effect of 50% or more. For the sample, strong results were picked, then their nearest neighbours and some compounds at random.

tested on: Plasmodium berghei; test: Screen against P. berghei liver stage (PbLuc), transformed with Luciferase, at 10uM; type: functional, HepG2; conditions: tested at 10 uM

| SMILES | INHIBITION |
| --- | --- |
| O=C1CC[C@H]2[C@H](CCN2C(=O)C2CCCO2)N1Cc1ccncc1 (stereo not given in full) | 8.69% |
| NC(=O)CCSc1ccccc1NCc1ccc(Cl)s1 | 75.7% |
| CCOc1cc(=O)n2c(c1C(=O)OCc1ccc(F)cc1)CCCC2 | -3.77% |
| Cc1nc(C2(O)CCCNCC2)sc1CCOc1ccc(F)c(F)c1 (stereo not given) | 46% |
| CCC(C)(C)NC(=O)c1nnn(-c2cccc3c2CCN(C)C3)c1C | 36.3% |
| Cc1ncc(-c2ccnc(N3CCCCCC3)n2)c(-c2cccnc2)n1 | 12.7% |
| Cc1nn(C)c(C)c1CC(=O)NCc1ccnc(N2CCOCC2)c1 | -34% |
| Cc1nnc2n1CCN(c1nn3cc(C(C)(C)C)nc3s1)C2 | -1.15% |
| Cc1ccc2nc(-c3nc4c([nH]3)CCCNC4=O)cn2c1 | -87.9% |
| COCC(=O)N1CCC2(CC1)CC(COC)N(c1ncccn1)C2 (stereo not given) | -6.23% |
| COC(=O)[C@H](C)NC(=O)c1cnc(Cc2ccc(F)cc2)s1 | 51.7% |
| Cc1nccc(C2(C)CCCNC2)n1 (stereo not given) | 40.4% |
| O=C(NCCN1CCCC1)C1(c2ccc(Cl)cc2)CCOCC1 | 33.85% |
| C=c1ncsc1=C1NN=C(C2CCCN2C(=O)Cn2cccn2)O1 (stereo not given) | 19.24% |
| Cc1cc(C(=O)N2CCn3cc(CN4CCCCC4)nc3C2)no1 | 17.1% |
| CS(=O)(=O)Cc1noc(CN2CCc3c(Cl)cccc3C2)n1 | 82.5% |
| Cc1ccc(OCC2CCCN(C(=O)CCn3ccccc3=O)C2)cc1 (stereo not given) | 18.5% |
| O=C(CSc1ccc(Br)cc1)NS(=O)(=O)c1ccc2c(c1)OCCO2 | 30.55% |
| CCNC(=O)CN(CC)C(=O)c1cccc(Nc2cnn(C)c2)c1 | 70.3% |
| CCc1noc(CN(CC)Cc2cc3ccc(F)cc3[nH]c2=O)n1 | -52.7% |
| N[C@@H]1c2ccccc2C2(CCN(C(=O)c3cncc(Cl)c3)CC2)[C@H]1O | 8.5% |
| CNC(=O)c1cc(C)n(-c2cccc(OC)c2)c1C | -3.2% |
| Cc1cc(C)n(C2CN(c3ncnc4c3CCC4)C2)n1 | 0.868% |
| Cc1ccsc1CN(Cc1nc2c(cnn2C)c(=O)[nH]1)C(C)C | 31.533% |
| CCCc1nc(CN(CC)C(=O)c2ccc3c(c2)nnn3C)no1 | 52.8% |
| Cc1cnn(C2CCCN(C(=O)c3ccc(N4CCCC4)nn3)C2)c1 (stereo not given) | 25.1% |
| Cc1cc(C)c2c(N3CCC(C(=O)N4CCOCC4)CC3)ncnc2n1 | 30.9% |

| SMILES | INHIBITION |
| --- | --- |
| O=C(c1cccnc1)N1C[C@@H](c2ccccc2)[C@@]2(CCNC2=O)C1 | -0.554% |
| CCN(C)S(=O)(=O)N1CCCC(CO)(CC=C(C)C)C1 (stereo not given) | -3.96% |
| O=C(CN1C(=O)CCC1=O)NCc1nn(C2CCCC2)c2c1CCCC2 | 56.3% |
| CC(=O)c1cccc(-n2nc(C(C)=O)c(C(C)=O)c2C)c1 | 0.325% |
| CN(C)CCN(Cc1ccc(Cl)cc1)C(=O)c1ccncc1 | 10.6% |
| Cc1cnn(-c2ccc(C(=O)N3CCCC(n4ccnc4C)C3)cc2)c1 (stereo not given) | 0.411% |
| CSc1ccc(CNC2CCCc3c2cnn3C)cc1 (stereo not given) | -46.8% |
| CC(C)N1CCC(c2n[nH]cc2-c2ccnc(N)c2)C1 (stereo not given) | 26.5% |
| CCSc1ncc(Cl)c(C(=O)NC(CCSC)C(=O)O)n1 (stereo not given) | 15.9% |
| CCC(C)N(Cc1cccnc1)Cc1cc2c(cc1Cl)OCO2 (stereo not given) | 58.5% |
| CC(O)CN1CCN(C(=O)CN(C)c2ccc(C#N)cn2)CC1 (stereo not given) | 18.4% |
| CN(CC(O)C(F)(F)F)C(=O)Nc1cccc(C(F)F)c1 (stereo not given) | 40.7% |
| Cc1ncccc1NC(=O)[C@H]1C[C@@H]2CCN(Cc3nccs3)C[C@@H]2O1 | 31.8% |
| Cn1c(C2CCCCN2C(=O)CN2CCCC2=O)nc2ccccc21 (stereo not given) | 61.5% |
| Cc1ccc2c(n1)N(CCN(C)C)CCN(C(=O)c1ccc[nH]1)C2 | 10.8% |
| CN1N=C(c2nc(Cc3cccc(Br)c3)no2)CCC1=O | 25.4% |
| Cc1noc(C2CN(S(C)(=O)=O)Cc3ccnn3C2)n1 (stereo not given) | 50.7% |
| O=C(Cc1ccc2c(c1)OCCCO2)Nc1nnn[nH]1 | -5.38% |
| Cc1ccccc1-c1cncc(C2CCN(C)CC2)n1 | 38.1% |
| Cc1nc(C)n(CC2CCCN(c3ccc(C#N)cn3)C2)n1 (stereo not given) | -10.6% |
| CCN(Cc1cccnc1)CC1CCCO1 (stereo not given) | -0.113% |
| CC(CCNC(=O)NCCNc1cnccn1)c1ccccc1 (stereo not given) | -10.4% |
| COc1ccccc1C(=O)Nc1cc(CC(C)C)nn1C | 12.7% |
| N#CCCN(Cc1ccccn1)C(=O)Nc1cccc(F)c1 | -27.6% |
| O=C1CNc2ncnc(N3CCN(Cc4ccccc4F)CC3)c2N1 | 39.1% |
| O=C(c1cccnc1N1CCCCC1)N1CCCC(n2ccnc2)C1 (stereo not given) | 22.55% |
| CN(c1ccc(C(=O)NCCN2CCOCC2)c(Cl)c1)S(C)(=O)=O | 38.5% |

| SMILES | INHIBITION |
| --- | --- |
| CCC[C@H]1CN(c2nccc(NCC)n2)C[C@@H]1NS(=O)(=O)N(C)C | 48.7% |
| CC(C)c1nnc(N2C[C@H]3CC[C@@H](C2)N(CC2CCC2)C3)s1 | 44.6% |
| CCCNC(=O)NC(C)c1ccccn1 (stereo not given) | 21.2% |
| CCn1cc(S(=O)(=O)N2CCCC3(CC=CNC3=O)C2)c(C)n1 (stereo not given) | -42.9% |
| CC(C)CNC(=O)N1C[C@@H]2C[C@H](C(=O)NCc3ccccc3)[C@H](C1)O2 | -7.2% |
| COc1ncccc1CN1C[C@@H]2CN(c3ncccn3)C[C@@H]2C1 | 47.4% |
| COc1ccc(F)cc1CN1CCC(O)(CN2CCCCC2)C1 (stereo not given) | 16.1% |
| Cn1cc(C(=O)NCc2cn3c(n2)CN(Cc2ccccn2)CC3)cn1 | 53% |
| CC(NC(=O)NCCn1ccnc1)c1ccc2c(c1)CCC(=O)N2 (stereo not given) | -15.5% |
| Cc1cc(C)c2cc(CNCc3ccc(C)o3)c3nn(C)c(=O)n3c2c1 | 54.5% |
| O=C(N[C@@H]1CN(c2ncccn2)C[C@@H]2CCCO[C@@H]21)c1cccnc1 | 4.61% |
| O=C(CCO)N1CC2(CCN(c3ccccc3)C2)C1 | 61.9% |
| CCOC1CC2(CCN(C(=O)Cc3ccccn3)CC2)C1 | 31.2% |
| O=C1[C@@H]2CCN(Cc3ccc(F)cc3)C[C@@H]2OCCN1c1cccnc1 | 24.9% |
| CS(=O)(=O)N1CCC2(CC1)NCCn1c(-c3ccccc3)cnc12 | -0.554% |
| COc1cccc(CN2CCC3(CCN(c4ncc(C)cn4)CC3)C2)c1 | 31.9% |
| CCNC(=O)[C@@H]1C[C@H](NC(=O)Cn2ccnc2)CN1Cc1ccsc1 | 39.3% |
| CNc1cc(C)nc(C2COCCN2CCOc2ccc(F)cc2)n1 (stereo not given) | -12.625% |
| CC(NC(=O)NCCCN1CCc2ccccc2C1)c1nncn1C (stereo not given) | -120% |
| CCCS(=O)(=O)NC(C)C(=O)NCc1ccnc(N2CCCC2)c1 (stereo not given) | 14.4% |
| CN(C)C(=O)C1CN(Cc2ccccn2)CCN(S(C)(=O)=O)C1 (stereo not given) | 89.3% |
| CC(=O)N1CCC2(CC1)CN(C(C)C)c1ccc(F)cc12 | 12.2% |
| CCn1c(N)nc2cc(C(=O)NCc3cccc(C)c3C)cnc21 | -25.7% |
| Cc1cc(CN2C[C@@H]3COC[C@@H](C(=O)N4CCCCO4)[C@@H]3C2)no1 | 34.6% |
| Cc1csc(CN2C[C@@H]3CN(C)CCO[C@@H]3C2)n1 | 57.5% |
| Clc1ccc(CN2CCCCC2Cn2cncn2)c2ncccc12 (stereo not given) | 40.65% |
| Cc1ccc(NCc2cncc3c2CCN(C(=O)C2CC=CC2)C3)nn1 | -25% |

| SMILES | INHIBITION |
| --- | --- |
| CNc1cc(C)nc(C2CN(Cc3ccc(Cl)cn3)CCO2)c1 (stereo not given) | -35.8% |
| CC(C)C(NC(=O)NCCNc1cnccn1)c1cccs1 (stereo not given) | 36.1% |
| Cn1nc2c(cc1=O)CN(Cc1nc(-c3cccs3)no1)CC2 | 26.1% |
| c1csc(-c2nc(CN3CCOC(Cn4cncn4)C3)cs2)c1 (stereo not given) | 40.9% |
| Cn1cncc1CN1CCc2nc3sccc3c(=O)n2CC1 | -9.08% |
| CCOC1COC2(CCN(Cc3cccc(C)n3)CC2)C1 (stereo not given) | 25.6% |
| N#Cc1ncn(Cc2c(F)cccc2Cl)n1 | 64.4% |
| CC1CN(CC(=O)NC2CCOCC2)CCN1Cc1nccn1C (stereo not given) | 29.305% |
| CC(C)c1cc(NC2CCCN(C(=O)c3cccs3)C2)ncn1 (stereo not given) | 80% |
| Cc1c[nH]c(CN2CCCCC2CCn2ccnc2C)c(C)c1=O (stereo not given) | 53.9% |
| CN(CCOc1cccc(S(C)(=O)=O)c1)c1ccccc1 | 81.1% |
| Cc1ccc(OCC2CCCN(C(=O)CN3CCOCC3)C2)cc1 (stereo not given) | 56.5% |
| Cc1cnc(C(=O)N2CC[C@H]3[C@@H]2CCC(=O)N3c2cccnc2)cn1 | 40.4% |
| O=C1CCOC[C@]2(CN(Cc3ccccc3)C[C@H]2c2cccc(F)c2)N1 | -38.8% |
| O=S(=O)(c1ccccc1Cl)N1CCc2nc(C3CCNCC3)ncc2C1 | 75.6% |
| Cc1cc(NC(=O)NCc2nccn2C)ccc1OC(C)C | 37.1% |
| O=C(c1sccc1-n1cnnn1)N1CCC2(CCCCC2)CC1 | 28.1% |
| Cc1cc(=O)c2ccccc2n1CC1CCN(C(C)C)C1 (stereo not given) | 53.9% |
| O=C(Nc1ccnc(OC2CCOC2)c1)c1ccc(F)cc1Cl (stereo not given) | 17.6% |
| Cc1ccccc1CNC(=O)N1C[C@@H]2C[C@H](C(=O)N3CCCC3)[C@H](C1)O2 | -16.9% |
| NCC1CCCN(c2nc(-c3ccccc3)nc3c2CCNCC3)C1 (stereo not given) | 19.5% |
| CCCc1noc(CCC(=O)N2CCCC2c2cccs2)n1 (stereo not given) | 29.7% |
| CCC1CCCCCN1C(=O)c1cc(C#N)c(SC)[nH]c1=O (stereo not given) | 49.9% |
| NC(=O)c1ccc(OCCCN2C[C@H](C3CC3)[C@@H](N)C2)cc1 | -13.4% |
